# The source made the active and inactive calls. The calls were made as follows: active = hit-call score of the fitted dose curve at least 0.9, where 1 is the maximum; inactive = score below 0.9.
# Read-out: Nuclear factor erythroid 2-related factor 2 (Homo sapiens) (UniProt Q16236)
# Test: LTEA_HepaRG_NFE2L2: Life Technologies and Expression Analysis (LTEA) Assay for Nuclear factor erythroid 2-related factor 2 (NFE2L2) Transcription Factor using HepaRG (AID 2283527);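 as to outcome: TaqMan qRT-PCR transcript level normalised to ACTB GAPDH and POLR2A housekeeping genes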
# Conditions: mRNA level, 48 h; actives raise or lower the signal
# Procedure: LTEA_HepaRG is a cell based, multiplexed-readout assay that uses HepaRG, a human liver cell line, with measurements taken at 48 hours after chemical dosing on a 96-well plate.LTEA_HepaRG_NFE2L2 is one of 102 assay component(s) measured in the LTEA HepaRG cell culture assay. It is a marker of Inflammation/injury.Data from the assay component LTEA_HepaRG_NFE2L2 was analyzed into 1 endpoint. This assay endpoint, LTEA_HepaRG_NFE2L2, was analyzed with bidirectional fitting relative to DMSO as the negative control and baseline of activity. Using a type of inducible reporter, measures of mRNA induction for gain or loss-of-signal activity can be used to understand regulation of transcription factor activity. To generalize the intended target to other relatable targets, this assay endpoint is annotated to the dna binding intended target family, where the subfamily is basic leucine zipper.
# A total of 1060 chemcials from the ToxCast library were tested in eight-point concentration-response experiments. Cell culture and cytotoxicity assays were conducted at Thermo Fisher Scientific's Custom Services facility (Madison, WI). A single lot of human HepaRG cells (Thermo Fisher Scientific, Frederick, MD) was used for the cell culture experiments. 96-well format collagen type I coated plates of human HepaRG cells were prepared using established methods. Briefly, cryopreserved HepaRG cells were thawed, plated at a density of approximately 100,000 cells/well in HepaRG Thaw, Plate, and General Purpose media (HPRG770, Thermo Fisher Scientific), and incubated for 48 hours. 0.5% DMSO was selected as vehicle control to balance the requisite need of DMSO in HepaRG cultures to maintain differentiation (for example, baseline metabolism, proportions of hepatocytes vs. cholangiocytes), while enabling further hepatic receptor pathway activation (for example, PXR and CAR) in response to chemical exposure. 48 hours after plating, the culture medium was replaced with HepaRG Serum-Free Incudtion Media. Cells were exposed to each test chemical in duplicate and maintained in CO2 incubators for another 48 hours. Chemical plates were thawed to room temperature and 200x concentrations of treatment groups were prepared. 8-point conentration-reponse curves were made with the highest exposure at 100 uM, followed by half-log dilutions, all in 0.5% DMSO. Each test plate contained variouse controls, induction positive controls (1mM phenobarbital), cytotoxicity positive controls ([…] aflatoxin B1), vehicle controls (0.5% DMSO), and total lysis controls (0.5% DMSO). Cell morphology images were taken using an Essen IncuCyte FLR automated microscope, with six 96-well plates imaged in about 24 minutes. Images were captured and exported and JPEG files. Spent culture media was transfered to black-well plates for the LDH assay, and remaining media was sorted at -80 C for later use. Cells were treated with RLT buffer and frozen until shipped for gene expression analysis. Total RNA was isolated from the cell suspension in 75 uL of Buffer RLT (Qiagen, Germantown, MD 20874) by Quintiles/Expression Analysis (Durham, NC) using a custom isolation procedure. Total RNA from each plate well was transferred to a preamplification plate. Fluidigm's 96.96 Dynamic ArrayTM (Fluidigm, Amsterdam, the Netherlands) technology was used for gene expression analyses by quantitative reverse transcription polymerase chain reaction (qRT-PCR, performed by Quintiles/Expression Analysis, Durham, NC)89. Standard TaqManTM Assays (Applied Biosystems/ThermoFisher Scientific, Foster City, CA) were used to assess the expression of 93 genes selected based on their selectivity and sensitivity to important hepatic receptors known to be modulated by environmental chemicals; importance in human hepatocyte functionality; and hepatotoxicity. […]
# Sequence of Nuclear factor erythroid 2-related factor 2 (Homo sapiens) (Q16236 whole entry, looked up): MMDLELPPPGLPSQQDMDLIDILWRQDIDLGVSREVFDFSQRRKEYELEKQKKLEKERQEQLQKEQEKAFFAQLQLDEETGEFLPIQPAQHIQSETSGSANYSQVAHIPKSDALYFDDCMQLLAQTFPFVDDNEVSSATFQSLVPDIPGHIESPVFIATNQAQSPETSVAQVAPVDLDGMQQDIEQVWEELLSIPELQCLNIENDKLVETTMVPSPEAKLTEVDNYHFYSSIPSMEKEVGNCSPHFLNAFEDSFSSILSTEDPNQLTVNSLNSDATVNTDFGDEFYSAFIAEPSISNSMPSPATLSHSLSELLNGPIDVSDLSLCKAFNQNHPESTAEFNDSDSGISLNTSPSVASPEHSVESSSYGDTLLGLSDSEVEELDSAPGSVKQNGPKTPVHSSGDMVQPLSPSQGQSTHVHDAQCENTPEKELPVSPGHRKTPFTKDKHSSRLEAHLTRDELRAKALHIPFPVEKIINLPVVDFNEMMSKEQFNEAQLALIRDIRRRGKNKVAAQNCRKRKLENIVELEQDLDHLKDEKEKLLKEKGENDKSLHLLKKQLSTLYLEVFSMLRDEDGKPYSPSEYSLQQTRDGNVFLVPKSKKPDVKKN
Compound,outcome,AC50
CC(COCC(C)OC(=O)c1ccccc1)OC(=O)c1ccccc1 (stereo not given),inactive,
O=C(O)CC(O)(CC(=O)O)C(=O)O,inactive,
CC(C)COC(=O)CCCCC(=O)OCC(C)C,inactive,
COC(=O)CCCC(=O)OC,inactive,
O=C(O)CN(CC(=O)O)CC(=O)O,inactive,
CCCCCCC(C=O)=Cc1ccccc1,inactive,
Cc1cn([C@H]2C=C[C@@H](CO)O2)c(=O)[nH]c1=O,inactive,
CC(C)c1cccc(C(C)C)c1NC(=O)NS(=O)(=O)c1cc(C(C)(C)O)co1,inactive,
O=C(N[C@@H](c1ccccc1)[C@@H]1CCCCN1)c1cccc(C(F)(F)F)c1Cl,,83.8 µM (active)
Cc1occc(=O)c1O,inactive,
Cc1ccc(-c2cc(C(F)(F)F)nn2-c2ccc(S(N)(=O)=O)cc2)cc1,,62.7 µM (active)
NCCOCCOCCN,inactive,
CC1=C(C)S(=O)(=O)CCS1(=O)=O,,65.7 µM (active)
CC(C)(C)c1ccccc1,inactive,
CS(=O)(=O)c1ccc([C@@H](C[C@H]2CCC(=O)C2)C(=O)Nc2cnccn2)cc1Cl,,0.738 µM (active)
CCCCC(CC)COC(=O)CCCCCCCC(=O)OCC(CC)CCCC (stereo not given),inactive,
CCC(C)N(C)C(=O)c1cc2ccccc2c(-c2ccccc2Cl)n1 (stereo not given),,16.8 µM (active)
O=C1O[C@H]([C@H](O)CO)C(O)=C1O,inactive,
Cc1c(C)c2c(c(C)c1O)CCC(C)(COc1ccc(CC3SC(=O)NC3=O)cc1)O2 (stereo not given),inactive,
CCCC(=O)O,inactive,

Compound,outcome,AC50
OCC(O)CO,inactive,
CCCCC(CC)CO (stereo not given),inactive,
CCCCc1nc2cccnc2n1Cc1ccc(-c2ccccc2-c2nnn[nH]2)cc1,inactive,
COC(=O)[C@H]1[C@H]2C[C@@H]3c4[nH]c5cc(OC)ccc5c4CCN3C[C@H]2C[C@@H](OC(=O)c2cc(OC)c(OC)c(OC)c2)[C@@H]1OC,,42.2 µM (active)
CSc1ccc(Oc2ccc(S(N)(=O)=O)cc2CN(C)C)cc1C,inactive,
CC(=O)OCC(COC(C)=O)OC(C)=O,inactive,
CCCCCCCCCC[N+](C)(C)[O-],inactive,
CC(C)OC(=O)C(C)(C)Oc1ccc(C(=O)c2ccc(Cl)cc2)cc1,inactive,
CC(C)c1cccc(C(C)C)c1,inactive,
COC(=O)CCC(=O)OC,inactive,
c1ccc2occc2c1,inactive,
CCCCCCCC(=O)OC,inactive,
Nc1nc(=S)c2[nH]cnc2[nH]1,,26.6 µM (active)
O=[Si]=O,inactive,
S=c1[nH]c2ccccc2s1,inactive,
Cc1cc(SC2=C(O)C[C@@](CCc3ccc(N)cc3)(C(C)C)OC2=O)c(C(C)(C)C)cc1CO,inactive,
CC(=O)CC(c1ccccc1)c1c(O)c2ccccc2oc1=O (stereo not given),inactive,
CCc1nc(N)nc(N)c1-c1ccc(Cl)cc1,inactive,
CCCCCCCCCCCCCCCCO,inactive,
O=C1c2c(O)cccc2Cc2cccc(O)c21,inactive,
